About 83,000 compounds went through this panel and 20% of them were active in at least one assay; those are over-represented in the sample as a whole.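 The test compound was applied at a single concentration to cells in 96-well plates for 48 hours, and percent growth was recorded.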 Unmarked numbers belong to inactive results. Calls of active or inactive are those of the source.
test system: OVCAR-8 ovarian; experiment: NCI-60 one-dose screen, 48 h (100 = growth as untreated, 0 = no growth, -100 = all killed); conditions: 10 µM unless noted
Procedure: Growth inhibition of the OVCAR-8 human tumor cell line is measured as a screen for anti-cancer activity. Cells are grown in 96 well plates and exposed to the test compound for 48 hours. Compounds are tested at a single concentration, which is 10^-5 M for most compounds. The reported endpoint is percent growth (GI% or GIPRCNT), where numbers from 0 - 100% represent growth inhibition, and numbers from -100% - 0 represent cell death. For example, a value of 40 represents 60% growth inhibition. A value of 0 means no net growth occurred over the course of the experiment. A value of -40 indicates 40% of cells at the beginning of the experiment died by the end of the experiment. A value of -100 means all cells are dead at the end of the experiment.
NCI-60 Human Tumor Cell Lines Screen was performed using the standard one-dose NCI protocol, which is described in more detail at https://dtp.cancer.gov/discovery_development/nci-60/default.htm.
Compounds with GIPRCNT values below 10 were considered active. Activity score was based on GIPRCNT using the following formula: […]
Score is 0 for GIPRCNT values of 100 or above, 50 for GIPRCNT values of 0, and 100 for GIPRCNT values of -100.

Compound	growth
COc1cc2c(c(OC)c1)C1c3ccccc3NC(=O)N1CC2 (stereo not given)	44.3%
CN(C)C[C@@H]1CCn2cc(c3ccccc32)C2=C(C(=O)NC2=O)c2cn(c3ccccc23)CCO1	-0.0404% (active)
CCN(CC)Cc1cc(Nc2cc(C(F)(F)F)c(C#N)c3nc4ccccc4n23)ccc1O	9.84% (active)
CCc1nc2cc(F)c(/C=C/C(=O)NO)cc2c(=O)n1CCc1ccccc1	11.6%
COc1cc(Nc2ncc(F)c(Nc3ccc4c(n3)N(COP(=O)(O)O)C(=O)C(C)(C)O4)n2)cc(OC)c1OC	28.7%
CNc1ncc2cc(-c3cc(NC(=O)NCCC(C)(C)C)c(F)cc3C)c(C)nc2n1	27%
CC(C)C1CCC(C)C(C2(C#N)C(N)=NC(N)=C2C#N)C1=O (stereo not given)	106%
Cc1nc(-c2cn3c(n2)-c2ccc(-c4cnn(C(C)(C)C(N)=O)c4)cc2OCC3)n(C(C)C)n1	32.9%
CC(=O)Nc1cccc(-n2c(=O)n(C3CC3)c(=O)c3c(Nc4ccc(I)cc4F)n(C)c(=O)c(C)c32)c1	39%
COc1ccc2c(c1OC)C(=O)O[C@@H]2[C@H]1c2c(c(C#CC#Cc3ccc(F)c(F)c3)c3c(c2OC)OCO3)CCN1C	87.9%
CC(N)C(Cc1ccc(Cl)cc1)c1ccc(Cl)cc1 (stereo not given)	71.5%
N#Cc1c(NC(=O)c2ccco2)[n+]([O-])c2cc(F)c(F)cc2[n+]1[O-]	38.9%
C=CC[n+]1c(/C=C/C=C2\N(C)c3ccccc3C2(C)C)sc2ccc(OC)cc21	12.2%
COc1cnc2c(c1)C(=O)c1c-2n(CCCN2CCOCC2)c(=O)c2cc(Cl)ccc12	32.8%
Cn1ncc(Cl)c1-c1cc(C(=O)N[C@H](CN)Cc2cccc(F)c2)sc1Cl	15.5%
CNC(=O)c1cc(COc2nnc(Nc3ccc(Cl)cc3)c3ccoc23)ccn1	14.3%
CCn1cc(-c2ccnc3[nH]c(-c4cccc(CN(C)C)c4)cc23)c(-c2ccc(NC(=O)N(C)C)cc2)n1	24.9%
COc1ccc(F)c(F)c1C(=O)c1cnc(NC2CCN(S(C)(=O)=O)CC2)nc1N	7.37% (active)
CC(C)OP(=O)(CCC(=O)c1c[nH]c2ccccc12)OC(C)C	91.8%
Cn1c(Nc2ccc(C(F)(F)F)cc2)nc2cc(Oc3ccnc(-c4ncc(C(F)(F)F)[nH]4)c3)ccc21	58.1%

Compound	growth
CCCCCCC1(/C=N/NC(N)=O)NC(=O)NC1=O (stereo not given)	105%
CCCCCCCC(=O)SCC/C=C/[C@@H]1CC(=O)NCc2cccc(n2)C2=N[C@@](C)(CS2)C(=O)N[C@@H](C(C)C)C(=O)O1	7.64% (active)
Nc1nc(Nc2ccccc2)c(C=Nc2ccccc2)c(=O)[nH]1	85.2%
N#Cc1c(C(F)(F)F)cc(Nc2ccc3nc(NCCN4CCCC4)oc3c2)n2c1nc1ccccc12	65.7%
CC(=Nc1ccccc1)C1=C(O)C(Cc2ccccc2)NC1=O (stereo not given)	-50.4% (active)
O=C1NC(=O)[C@@H](c2cn3c4c(cccc24)CCC3)[C@@H]1c1c[nH]c2ccccc12	11.3%
Cc1cc(Nc2ncnc3ccc(NC4=NC(C)(C)CO4)cc23)ccc1Oc1ccn2ncnc2c1	37.3%
CCc1nc2cc(/C=C/C(=O)NO)ccc2c(=O)n1CCc1ccc(OC)cc1	15.3%
CC(=O)OCCC/C(=C\c1ccc2ccccc2c1)[N+](=O)[O-]	-91.3% (active)
O=S1(=O)OC(c2cc(Cl)c(O)c(Br)c2)(c2cc(Cl)c(O)c(Br)c2)c2ccccc21	89.8%
C[C@]12O[C@H](C[C@]1(O)CO)n1c3ccccc3c3c4c(c5c6ccccc6n2c5c31)CNC4=O	-32.5% (active)
Cc1ccc(-c2cc3c(SCC(=O)Nc4cc(C(F)(F)F)ccc4Cl)nccn3n2)cc1	33.1%
COCCN1CCN(Cc2ccc(-c3n[nH]c4c3C(=O)c3c(NC(=O)NN5CCOCC5)cccc3-4)cc2)CC1	-13.4% (active)
O=C(c1c(F)ccc(NS(=O)(=O)N2CC[C@@H](F)C2)c1F)c1c[nH]c2ncc(-c3cnc(C4CC4)nc3)cc12	31.7%
CC(C)[C@@H]1CC[C@@H]2[C@@H]1[C@H](OC(=O)/C=C/c1ccccc1)[C@]1(C(C)C)C[C@@H](OC(=O)CO)[C@@]2(C)O1	16.5%
CC(C)(O)CC(=O)NCCn1ccc2ncnc(Nc3ccc(Oc4cccc(C(F)(F)F)c4)c(Cl)c3)c21	3% (active)
COc1ccc(-c2cc3c(C)nc(N)nc3n(C3CCC(OCCO)CC3)c2=O)cn1 (stereo not given)	-12.6% (active)
Brc1ccc([I+]c2ccc(Br)cc2)cc1	11.6%
CO[C@@H](C)Cn1c(=O)n(C)c2cnc3ccc(-c4cncc(C(C)(C)O)c4)cc3c21	-13% (active)
CCn1c(-c2nonc2N)nc2c(C#CC(C)(C)O)ncc(OC[C@H]3CCCNC3)c21	70.6%

Reference: PubChem BioAssay (NCI)
